Many of the other results were omitted from the sample, so hits are more common in it than they were.
mHTT CaM bind: mHTT-calmodulin interaction abrogation. AID 1671202. AlphaScreen His-mHTT/GST-CaM binding, luminescence. hit rate 3.6% among 190,000. inhibition, % at 15 µM;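 note: 0% = both proteins with DMSO and 100% = one protein alone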
Pf apPOL inh: Pf-apPOL DNA polymerase inhibition; Recombinant Pf-apPOL, molecular beacon fluorescence, 1.5 h; inhibition, % at 10 µM; hit rate 0.25% among 210,000
Numbers without * were called inactive; i = inactive; x = not tested or not shown; + = active, no number. Cut-off read from the data, not from the text of the source: active = inhibition above about 50%; inactive = the rest.

SMILES	mHTT CaM bind	Pf apPOL inh
CCC(=O)Nc1c2c(nn1C(C)(C)C)CSC2	4.0	-5.0
COc1ccc(-c2cc3nc4c(c(=O)n3[nH]2)CN(C(=O)NCc2ccc(F)cc2)CC4)cc1	58.4*	9.7
O=S(=O)(c1ccccc1)c1nc(-c2ccccc2)oc1N1CCOCC1	1.0	-2.9
COc1cc([N+](=O)[O-])ccc1NC(=O)C(C)C	-3.8	-4.3
CCN1C(=O)c2cccnc2Sc2cc(CNC(=O)c3cccc(F)c3)ccc21	4.4	2.1
COc1ccccc1C(=O)N1CCCN(c2cc(-c3ccccc3)[nH]n2)CC1	56.9*	-2.4
Cc1ccc(N=C2C(=O)Nc3cc(Br)c(C)cc32)cc1	55.0*	-0.6
CCOc1cccc2c1OC(c1cccc(Cl)c1)N1N=C(c3cccnc3)CC21 (centres undefined)	29.0	-16.3
CCCC(=O)NC(c1ccc(Cl)cc1Cl)c1cc([N+](=O)[O-])c2cccnc2c1O (centres undefined)	99.0*	-2.9
O=[N+]([O-])c1ccccc1-c1cc(-c2cc(Cl)ccc2O)n[nH]1	100.2*	2.3
Cc1ccc(C)n1Cc1ccc(C(=O)O)cc1	53.0*	-15.0
Cc1nc(-c2cccc(C(=O)NC(C)C)c2)no1	-1.0	-0.9
COCOCCn1cc(CN2CCS(=O)(=O)N(Cc3ccc(-c4ccc(Cl)c(Cl)c4)cc3)C(C)C2=O)nn1 (centres undefined)	99.0*	-6.5
COc1ccc(C2=NN(CN3C(=O)C(=O)c4ccccc43)C(c3ccccc3Cl)C2)cc1 (centres undefined)	76.0*	5.0
Cc1ccc(N2CCN(C(=O)c3sc(Nc4ccc(F)cn4)nc3C)CC2)cc1	78.2*	-5.6
COc1ccccc1C(=O)N1CCN(c2cc(-c3cccnc3)[nH]n2)CC1	-3.3	-7.1
Cc1ccc(NS(=O)(=O)c2cn(C)c3ncccc23)cc1	67.2*	79.6*
O=C(COc1ccc(Cl)cc1)N1CCC2(CC1)Nc1ccccc1-n1cccc12	93.2*	-2.0
CCOc1ccc(OCC)c(NC(=O)C2CC(=O)N(c3cccc(NC(C)=O)c3)C2)c1 (centres undefined)	1.6	-1.2
CCCNC(=O)c1cnn2c1NC(c1ccc3c(c1)OCO3)CC2C(F)(F)F (centres undefined)	-1.0	-8.0
CC(C)C(=O)NCCc1csc(C2CCN(C(=O)c3ccc(F)cc3)CC2)n1	9.7	-1.6
Oc1cccc(CN2CCCn3cccc3C2c2ccc(F)cc2)c1O (centres undefined)	98.3*	2.5
CC(=O)NC(c1ccccc1)c1cc(Cl)c2cccnc2c1O (centres undefined)	100.0*	1.2
Cc1nc2c(NC(=O)c3ccccn3)cccn2n1	50.4*	-14.4
Cc1ccc(NC(=O)C2(NC(=O)Cn3nnnc3N)CCCCC2)cc1	2.0	-1.8
SMILES	mHTT CaM bind	Pf apPOL inh
c1ccc2ncc(-c3ccc4ccccc4n3)cc2c1	-11.6	-0.4
Cc1ccc(NC2=CC(=NS(=O)(=O)c3cccs3)c3ccccc3C2=O)c(C)c1	90.0*	3.4
CC1c2cc(S(=O)(=O)N3CCOCC3)ccc2OC1C(=O)O (centres undefined)	1.0	-6.5
COc1ccccc1C1=NOC(C(=O)N2CCCc3ccccc32)C1 (centres undefined)	-13.7	-3.3
Cc1ccc(-c2nc(C(=O)NC3CCN(Cc4ccccc4)CC3)cs2)n1C	75.2*	-2.9
Cc1ccc2[nH]cc(CCNC(=O)CC3CCN(C(=O)c4ccccc4Cl)CC3)c2c1	78.9*	1.1
CCn1c(N2CCC(C(=O)NCc3ccc4c(c3)OCO4)CC2)cc(=O)n(C)c1=O	41.7	-2.7
C/C(=N\NC(=O)c1ccco1)c1ccco1	i	x
C=CCSc1nc2c(c(-c3ccc(C)o3)c1C#N)CCCC2	-24.0	-24.2
COc1cccc(OC)c1C(=O)Nc1nn[nH]n1	7.2	-11.1
Cc1nc2cc(N=c3ccc4ccccc4n3C)ccc2s1	10.0	-2.0
Cn1cnnc1SCC(=O)Nc1ccccc1	1.3	-2.7
O=C(Nc1ccc(Br)cc1)c1cc2ccccc2oc1=O	-1.0	0.8
CCC(=O)N(C)CC(=O)N1N=C(c2ccccc2Cl)CC1c1ccccc1Cl (centres undefined)	59.7*	0.3
CCCOc1ccc(C(=O)Nc2cc(Cl)ccc2OC)cc1	-11.9	-2.5
N#Cc1cc2n[nH]nc2cc1C#N	-1.7	x
Cc1ccccc1CNS(=O)(=O)c1cc(Cl)ccc1Cl	-23.8	-7.0
O=C(O)c1ccc(C(=O)O)c2c1C(=O)c1ccccc1C2=O	-4.0	1.2
COc1nccc(N2CCC(CC(=O)NCCc3ccccn3)CC2)n1	0.2	-7.3
O=c1c2cc(I)ccc2nc(/C=C/c2ccccc2)n1CCO	-0.7	2.8
CCOc1cc(Nc2ccc(NC(=O)c3ccco3)cc2)nc(C)n1	4.4	-10.3
COc1cc2c(cc1OC)CN(C(=O)C(c1ccccc1)n1cccc1)CC2 (centres undefined)	65.3*	6.3
CCc1cc(C2CCCN2Cc2ccc(F)cc2)on1 (centres undefined)	-8.3	-3.9
COc1ccc(OC)c(C2C3=C(CC(C)(C)CC3=O)NC3=C2C(=O)c2ccccc23)c1 (centres undefined)	41.0	-4.7
Cc1onc(-c2ccccc2)c1C1=N/C(=C\C=C\c2ccccc2)C(=O)O1	68.0*	-2.5
SMILES	mHTT CaM bind	Pf apPOL inh
Cc1ccc(-n2nc3c(c2NC(=O)/C=C/c2ccccc2)CSC3)c(C)c1	41.0	-9.1
CC1CC(NC(=O)C(=O)c2c[nH]c3ccccc23)CC(C)(C)C1 (centres undefined)	-3.7	-1.0
CCOC(=O)c1ccc(CNC(=O)N2CCC(c3nc4ccncc4n3C)C2)cc1 (centres undefined)	3.4	-12.0
Cc1ccc(NC(=O)N2CCCC(CC(=O)N3CCN(c4cc(C)ccc4C)CC3)C2)cc1 (centres undefined)	37.4	-2.9
O=C(NCCSC1CCCCC1)Nc1ccccc1	1.8	-2.7
COC(=O)c1ccc(C=C2Oc3c(ccc(O)c3CN3CCC(C)CC3)C2=O)cc1	33.1	-4.0
O=C(O)c1ccccc1C(=O)Nc1cc(Cl)ccc1Cl	-3.0	4.2
COC(=O)c1cc(Br)cc2ccccc12	-124.0	63.5*
COc1ccc2c(=O)c(Oc3ccc(C(=O)NC4CCCC4)cc3)c(C)oc2c1	-2.3	0.1
CCOc1ccc(-n2c(SC(CC)C(=O)NCCOC)nc3n[nH]c(C)c3c2=N)cc1 (centres undefined)	36.0	-4.2
COc1ccccc1C(=O)O/N=C1\C=C(C(C)C)C(=O)C=C1C	+	-4.9
COc1cccc2cc(-c3csc(NCc4ccc(F)cc4)n3)c(=O)oc12	-23.0	-2.8
O=C(Nc1ccc(-c2ccc(NC(=O)Nc3cccnc3)cc2)cc1)Nc1cccnc1	10.0	3.3
COc1ccc(NC(c2ccccc2)c2ccncc2)cc1 (centres undefined)	2.6	-3.0
CCOc1ccc2nc(C)cc(Nc3cc(Cl)ccc3OC)c2c1	27.0	-3.9
O=C1OC2(CCCC2)OC(=O)C1=Cc1c[nH]c2ccccc12	7.0	-16.1
CNC(=O)CCN1N=C(c2ccc(OC)cc2)CCC1=O	-4.0	-22.0
